Results on 94 molecules are retold here after PubChem BioAssay AID686971 (National Center for Advancing Translational Sciences (NCATS), 2013).

In all, about 360,000 compounds went through this assay and about 7,500 (2.1%) were called active. Where a call stands in place of a potency, no number is given. Another 8% or so got no clear call; they are omitted. Calls follow the shape of the dose curve; as a rule, active = well fitted cell-killing curve with a large enough effect; inconclusive = small, poorly fitted or top-dose-only effect, or effect the other way, or another doubt; inactive = no such curve, though single readings can be large or run the other way. For the sample, actives were picked, then their nearest neighbours and some compounds at random.
Potency is read from the fitted curve at half-maximal effect.

The test is described as follows: qHTS for induction of synthetic lethality in tumor cells producing 2HG: qHTS for the HT-1080-IDH1KD cell line. As to conditions: HT-1080 IDH1 knockdown viability, ATP luminescence, 48 h; series mostly up to 46.1 µM. A digest of the protocol: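 In this qHTS, HT-1080 cells depleted of IDH1 are exposed for 48 h at 37 °C to compound titrations. Toxicity is scored from CellTiter-Glo luminescence, with DMSO as full viability and medium alone as none.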
For orientation: Quantitative high-throughput screening tests each substance at several concentrations.
In the case of `CCNC(=O)C1(C)CCCN1C(=O)c1ccc(N(C)C)cc1` (centres undefined), the Potency result was “inactive”. With `CC1(C)OC(=O)C2=C(CC(c3ccccc3)OC2CCc2ccccc2)O1` (centres undefined) the entry was “inactive”; with `COc1ccc2c(c1OC)C(=O)OC2Nc1nc(-c2ccccc2)cs1` (centres undefined), 10.3 µM (active); with `CC1(C(=O)NS(=O)(=O)c2ccccc2)CCN1C(=O)c1ccccc1` (centres undefined), “inactive”.

In the case of `COc1ccc(S(=O)(=O)N(C)C[C@H]2OCc3cnnn3CCCC(=O)N([C@H](C)CO)C[C@H]2C)cc1`, the Potency result was “inactive”. With `C[C@H]1CN([C@@H](C)CO)C(=O)CCCn2cc(nn2)CO[C@@H]1CN(C)S(=O)(=O)c1cccs1` the entry was “inactive”. With `Cc1cc(C(=O)CCl)c(C)n1CC1COc2ccccc2O1` (centres undefined) the figure was 14.6 µM (active). To `CCn1cc(CN2CCC(n3nccc3NC(=O)CCCc3ccccc3)CC2)c(C)n1` belongs “inactive”.

As to `Cc1nccn1-c1ccc(NC(=O)[C@H]2O[C@@H](n3cnc4c(N)ncnc43)[C@H](O)[C@@H]2O)cc1`, the Potency entry was “inactive”. With `C[C@@H]1CN([C@@H](C)CO)C(=O)c2cc(Br)cnc2O[C@H]1CN(C)Cc1ccc(-c2ccccc2)cc1`, the Potency entry was “inactive”. With `Cc1cc(Br)ccc1NC(=O)CCCOc1cc(=O)n(C)c2ccccc12`, the Potency result is “inactive”. Consider `COC(=O)[C@]12CCCCC=C1N(Cc1ccco1)C(=O)[C@H](CC(=O)NCCCCc1ccccc1)C2`, for which the Potency result is “inactive”.

In the case of `COc1ccc(CCNCc2c(-c3ccccc3)n(C)c3ccccc23)cc1`, the Potency was 14.6 µM (active). To `C[C@H](O)[C@@H]1C(=O)N2CCc3c([nH]c4ccccc34)[C@@H]2C[C@@H]1N(C)C(=O)Nc1ccc(F)cc1` belongs “inactive”; to `CCOC(=O)[C@]12CCCC=C1N(CCC1=CCCCC1)C(=O)[C@H](CC(=O)N1CCCCC1)C2`, “inactive”; to `CCc1nc2ccc(C(=O)NC3CCN(Cc4ccccc4)CC3)cn2c1N(C)CCN1CCOCC1`, “inactive”. With `C=CCn1c2c(c3ccccc31)CCC2` the entry was “inactive”; with `O=C(Nc1ccc(F)cc1)C(CCc1ccccc1)N1CCN(CC(=O)N2CCCC2)CC1` (centres undefined), “inactive”; with `O=C(Nc1ccc(OC(F)(F)F)cc1)c1ccc2c(c1)no[n+]2[O-]`, 11.6 µM (active). In the case of `COc1ccc(NC(=O)CCCOc2ccc(C(C)=O)cc2)cc1S(=O)(=O)N1CCCCC1`, the Potency result was “inactive”.

For the molecule `Cc1cccc(-c2cnc(C(O)c3ccc4ccccc4c3)[nH]2)c1` (centres undefined), the Potency entry is “inactive”.

On to `CCCCc1ccc(S(=O)(=O)NC(=O)C2(C)CCN2C(=O)c2c(C)noc2C)cc1` (centres undefined), for which the Potency result is “inactive”.

On to `COc1ccc(C(C(=O)NCc2ccccc2)n2c(=O)c(-c3ccccc3)nc3ccccc32)cc1` (centres undefined), for which the Potency result is “inactive”.

In the case of `COC(=O)[C@@]1(Cc2ccc(F)cc2)[C@H]2c3cc(C(=O)N(C)C)n(CCc4c[nH]c5ccc(OC)cc45)c3C[C@H]2CN1C(=O)c1ccccc1`, the Potency result was “inactive”.

On to `COc1ccc(CCNC(=O)c2cnc(Cl)c(Cl)c2)cc1`, for which the Potency result is “inactive”. To `Cc1c(C(=O)NCC(c2ccco2)N2CCCC2)oc2ccc(Cl)cc12` (centres undefined) belongs 23.1 µM (active).

Turning to `O=C1C(Sc2cccc(F)c2)=C[C@@]2(O)CC[C@@H](O)[C@]1(Sc1cccc(F)c1)[C@H]2O`, the Potency entry was “inactive”. On to `O=C(NCCN1CCOCC1)C1CCN(S(=O)(=O)c2ccccc2)CC1`, for which the Potency result is “inactive”. `O=C(CCl)N(Cc1cccc([N+](=O)[O-])c1)c1cccc(Cl)c1`: the Potency was 4.61 µM (active). For the molecule `CC1(C(=O)NS(=O)(=O)c2ccc(C#N)cc2)CCN1C(=O)CC1CCCC1` (centres undefined), the Potency entry is “inactive”. Turning to `O=C(NCc1ccccn1)[C@@H]1CCCN1C(=O)[C@@H]1CCCN1C(=O)c1ccccc1`, the Potency entry was “inactive”. Consider `O=C(C(=O)N1CCC(c2ccccc2)CC1)c1ccccc1`, for which the Potency result is “inactive”. To `Cc1ccc(C)c(S(=O)(=O)N2CCN(c3ncnc4sccc34)CC2)c1` belongs 4.61 µM (active); to `CCCNC(=O)C1(C)CCN(C(=O)c2ccc(F)cc2Cl)C1` (centres undefined), “inactive”.

`COc1ccc2nc(-c3ccccn3)ccc2c1`: the Potency entry was “inactive”.

Turning to `CC(=O)NC(c1ccccc1)c1nc(-c2cccc(C(C)C)c2)cs1` (centres undefined), the Potency result was “inactive”. On to `Cc1cccnc1NC(=O)c1cccc(S(=O)(=O)N2CCN(c3ccc(F)cc3)CC2)c1`, for which the Potency was 29.1 µM (active).

For the molecule `CC(=O)OC[C@@H]1CN(Cc2ccccc2)C[C@H](n2cnc3c(NCc4ccco4)ncnc32)O1`, the Potency entry is “inactive”.

For the molecule `Cc1oc2c(c1C(=O)N1CCOCC1)C(=O)c1ccccc1C2=O`, the Potency is 9.2 µM (active). With `O=C(Nc1cccc(Cc2ccccc2)c1)Nc1ccc2nc([C@@H]3O[C@H](CO)[C@@H](O)[C@H](O)[C@H]3O)[nH]c2c1` the entry was “inactive”. In the case of `CCN1CCN(CC(=O)Nc2sc3c(c2C#N)CCC3)CC1`, the Potency result is “inactive”. To `COc1ccc(/C=N/Nc2ccccc2C(=O)O)cc1` belongs “inactive”; to `Cc1cc(=O)oc2cc(OCCC[n+]3ccccc3)ccc12`, “inactive”.

Take `CN(c1ccccc1)S(=O)(=O)c1ccc(Cl)c(C(=O)OCC(=O)NCc2ccco2)c1`: the Potency entry was “inactive”. Take `COc1ccc(-c2nn(-c3ccccc3)cc2CN2CCCO2)c(F)c1`: the Potency entry is “inactive”.

Turning to `CCc1nc2c(OCc3ccc(Cl)cc3Cl)cccn2c1N(C)C(=O)C(C)C`, the Potency is 16.4 µM (active). To `N#CCSc1nc(-c2ccccc2)nc2ccc(F)cc12` belongs “inactive”; to `Cc1ccc(S(=O)(=O)N2C[C@H]3C(=O)C[C@@H](c4cccc5ccccc45)N(S(=O)(=O)c4ccc(C)cc4)[C@H]3C[C@H]2c2ccc(Cl)cc2)cc1`, “inactive”; to `COc1cccc(NC(=O)C2(C)CCN2Cc2ccccc2Cl)c1` (centres undefined), “inactive”.

Turning to `CN1CCN(c2ccncc2S(=O)(=O)N2CCCC2)CC1`, the Potency entry was “inactive”. With `COC(=O)[C@@]1(Cc2ccc(F)cc2)[C@H]2c3cc(C(=O)N4CCCC4)n(Cc4ccc(OC(F)(F)F)cc4)c3C[C@H]2CN1C(=O)c1ccccc1` the figure was 23.1 µM (active); with `O=C(CC[C@H]1O[C@@H](n2ccc(=O)[nH]c2=O)[C@H](O)[C@@H]1O)N[C@H](Cc1ccccc1)C(=O)NCCCN1CCCC1=O`, “inactive”; with `Cc1cc(C)n(-c2nc(C(F)(F)F)nc3ccccc23)n1`, “inactive”.

As to `O=C(O)C(c1ccccc1)N1C(=O)/C(=C\c2ccc(-c3cccc(Cl)c3)o2)SC1=S` (centres undefined), the Potency result was “inactive”. Take `CC(=O)NN1C(=O)c2ccccc2NC1c1ccccc1` (centres undefined): the Potency entry is “inactive”. Take `COc1cccc(OCCOc2cccc(/C=N/n3cnnc3)c2)c1`: the Potency result was “inactive”. With `CCC1(C)Cc2c(sc3[nH]c(=S)n(Cc4ccccc4)c(=O)c23)CO1` (centres undefined) the figure was 14.6 µM (active); with `COc1ccc(NC(=O)C(Br)C(C)C)cc1` (centres undefined), “inactive”; with `CCOC(=O)C1=C(C)N=c2s/c(=C\C(=O)OC)c(=O)n2C1c1ccc(OC)cc1` (centres undefined), “inactive”. In the case of `C[C@@H]1CN([C@H](C)CO)S(=O)(=O)c2ccc(C#CC3CCCCC3)cc2O[C@H]1CN(C)C(=O)Cc1ccncc1`, the Potency result is “inactive”. To `O=[N+]([O-])c1ccc(C=Nc2ccc(Cl)cc2Cl)s1` belongs 11.2 µM (active). With `CC1(C)Cc2cccc(OCC(=O)NCc3ccccc3)c2O1` the entry was “inactive”. With `Cc1nn(C)c(C)c1NS(=O)(=O)c1ccc(OC(F)(F)F)cc1`, the Potency entry is “inactive”. In the case of `O=[N+]([O-])c1ccc(N=Cc2c(O)ccc3ccccc23)cc1`, the Potency is 9.2 µM (active). With `CC(Sc1ccc(S(=O)(=O)N2CCN(C)CC2)cn1)C(=O)NC1CCCC(C)C1C` (centres undefined) the entry was “inactive”; with `CCC(CC)C(C(=O)NC1CCCC1)N1CCN(c2cc(C)nc3ccccc23)CC1` (centres undefined), “inactive”; with `Cc1ccc(C)c(CN2CCC(CNC(=O)Nc3ccc(C)c(F)c3)CC2)c1`, “inactive”.

Take `CCCCN(CCCC)CC(O)Cn1c2ccccc2c(=O)c2ccccc21` (centres undefined): the Potency result is “inactive”.

For `O=C1[C@@H](c2ccccc2)[C@@H](c2ccccc2)N1c1cccnc1`, the Potency was 16.4 µM (active).

Take `O=C(C[C@H]1C[C@@H]2c3cc(NC(=O)C4CCC4)ccc3O[C@@H]2[C@H](CO)O1)NC1CCCCC1`: the Potency entry is “inactive”. With `Cc1occc1C(=O)NNC(=S)NCC(C)C` the entry was “inactive”; with `COc1ccc(C2=NOC(C(=O)NCc3ccco3)C2)cc1OC` (centres undefined), 4.47 µM (active). With `CC(=O)c1cccc(-c2cnc3c(NC=O)cc(-c4ccc(N5CCN(C)CC5)cc4)cn23)c1` the entry was “inactive”; with `O=[N+]([O-])c1ccc(CN2CC(N3CC=CC3)CS2(=O)=O)cc1` (centres undefined), “inactive”. Consider `CCCCCc1c(C)nc(N2CCN(Cc3ccc4c(c3)OCO4)CC2)[nH]c1=O`, for which the Potency result is “inactive”.

Turning to `Cc1ccc(S(=O)(=O)N[C@H]2CCC[C@@H]2O)cc1`, the Potency entry is “inactive”. With `CC1=C/C(=N\OS(=O)(=O)c2ccccc2)C=CC1=O` the figure was 20 µM (active); with `O=C(/C=C/[C@H]1O[C@@H](n2ccc(=O)[nH]c2=O)[C@H](O)[C@@H]1O)NCc1ccccn1`, “inactive”; with `Cc1csc(SCC(=O)Nc2ccc(C)c(S(=O)(=O)N(C)C)c2)n1`, “inactive”.

For `CC1(C(=O)NS(=O)(=O)c2ccc(Cl)cc2)CCN1C(=O)CC1CCCC1` (centres undefined), the Potency result was “inactive”.

For the molecule `O=C(N=C1SC2CS(=O)(=O)CC2N1Cc1ccccc1)c1ccccc1` (centres undefined), the Potency entry was “inactive”. With `COc1ccc(NC(=O)C2Cc3c(-c4cccc(NC(C)=O)c4)ccnc3O2)cc1OC` (centres undefined) the entry was “inactive”; with `C[C@@H]1Cn2cnc(C(=O)Nc3ccc(CNC(=O)OC(C)(C)C)cc3)c2C(=O)N1`, “inactive”; with `CCN(CC)CCOCCOc1ccc(Cl)c2ccccc12`, “inactive”. With `O=C(NCc1ccccc1)C1c2ccccc2OCC(=O)N1C1CC1` (centres undefined) the entry was “inactive”; with `CCc1ccc(C(CNc2nc(C(F)(F)F)nc3ccccc23)N(C)C)cc1` (centres undefined), 20.6 µM (active). With `Cn1cc(CN2CCC(C(O)CCc3ccccc3)CC2)c(-c2ccccc2F)n1` (centres undefined) the entry was “inactive”.

Consider `CC(C)c1ccc(NC(=S)NNc2ccc(Cl)c(C(=O)O)c2)cc1`, for which the Potency entry is “inactive”. To `Cc1cccc(C=CC(=O)c2ccc(Cl)cc2)c1` belongs “inactive”; to `CCc1ccc(CNC(=O)C2CC(=O)N(CCc3ccc(C)cc3)C2)cc1` (centres undefined), “inactive”; to `CCc1noc(C)c1C(=O)NNC(=O)c1ccc(F)cc1`, “inactive”. Regarding `CNC(=O)c1ccc(CN(C)C(=O)c2cc(C3CC3)nc3c2cnn3C(C)C)cc1`, the Potency result is “inactive”. To `CN(Cc1ccccc1)C(=O)CCC1CCN(C(=O)c2ccco2)CC1` belongs “inactive”; to `OC[C@@H]1CN(Cc2ccc(-c3ccccc3)cc2)C[C@H](n2cnc3c(NC4CCCC4)ncnc32)O1`, 20.6 µM (active).
